Results as given in the supplement of paper PMC12669032.
Unmarked numbers belong to inactive results.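 How the source made its calls: active = AUC reduced over 20% with Padj below 0.05 in at least 2 of 3 replicates; inactive = otherwise.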

Experiments:
Assay in all cases: growth AUC relative to DMSO control (median of replicates) (fraction); higher = more growth (less inhibition), active = hit call of the paper
Conditions in all cases: 20 µM; 24 h
[1] = tested on: Akkermansia muciniphila
Outline: (§1)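 In round-bottom 96-well plates sealed with pierced gas-permeable seals, gut bacterial monocultures in mGAM were grown anaerobically at 37 °C from OD600 0.05 with 20 µM compound (1% DMSO). OD600 readings were taken hourly for 24 h, and the minimum OD was set to 0. Area under the growth curve was then normalised to the plate median of solvent-only wells, or to row and column medians on the industrial chemical plate. The value given is the median of three biological replicates grown on separate days.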

[2] = tested on: Bacteroides caccae
Outline: as §1

[3] = tested on: Bacteroides clarus
Outline: as §1

[4] = tested on: Bacteroides dorei
Outline: as §1

[5] = tested on: Bacteroides stercoris
Outline: as §1

[6] = tested on: Bacteroides thetaiotaomicron
Outline: as §1

[7] = tested on: Bacteroides uniformis
Outline: as §1

[8] = tested on: Bifidobacterium longum subsp. longum
Outline: as §1

[9] = tested on: Clostridium difficile
Outline: as §1

[10] = tested on: Collinsella aerofaciens
Outline: as §1

Row | SMILES | growth AUC [1] | growth AUC [2] | growth AUC [3] | growth AUC [4] | growth AUC [5] | growth AUC [6] | growth AUC [7] | growth AUC [8] | growth AUC [9] | growth AUC [10]
1 | Clc1ccccc1Cl | 0.952 | 1.02 | 1.02 | 0.992 | 0.991 | 0.986 | 1.03 | 1.11 | 0.996 | 0.975
2 | O=C(O)C(F)(F)C(F)(F)C(F)(F)C(F)(F)C(F)(F)C(F)(F)C(F)(F)F | 1.01 | 1 | 1 | 0.998 | 1.01 | 1.04 | 0.963 | 1.04 | 0.991 | 1
3 | O=[N+]([O-])c1ccc(O)c([N+](=O)[O-])c1 | 1.07 | 0.987 | 0.939 | 0.98 | 0.867 | 0.889 | 0.946 | 1 | 0.973 | 0.992
4 | Nc1c([N+](=O)[O-])ccc(Oc2ccccc2)c1Cl | 0.741 | 0.964 | 0.861 | 0.941 | 0.925 | 0.941 | 0.978 | 0.871 | 0.982 | 0.897
5 | CCOc1nc(NC)nc(NC(=O)NS(=O)(=O)c2ccccc2C(=O)OC)n1 | 0.947 | 1.01 | 1.01 | 1.02 | 0.97 | 0.988 | 0.998 | 0.967 | 0.979 | 0.992
6 | N#Cc1c(Cl)c(Cl)c(Cl)c(C#N)c1Cl | 0.96 | 0.984 | 0.563 (active) | 0.931 | 0.566 (active) | 0.0851 (active) | 0.218 (active) | 0.782 (active) | 0.997 | 0.864
7 | CCCCOC(=O)c1ccccc1C(=O)OCCCC | 1.05 | 0.94 | 1.01 | 0.998 | 0.99 | 1 | 0.978 | 0.938 | 1.02 | 0.985
8 | Clc1ccc(C2(Cn3cncn3)CC(Br)CO2)c(Cl)c1 (stereo not given) | 1.07 | 0.973 | 0.982 | 0.955 | 0.921 | 0.961 | 0.944 | 0.896 | 0.978 | 0.951
9 | CO/N=C(/C(=O)OC)c1ccccc1CO/N=C(\C)c1cccc(C(F)(F)F)c1 | 0.96 | 0.937 | 0.897 | 1.02 | 0.993 | 0.956 | 0.994 | 0.975 | 1.09 | 0.993
10 | CN(C)C(=O)Nc1cccc(OC(=O)NC(C)(C)C)c1 | 1.19 | 0.771 | 1.01 | 0.977 | 1.4 | 0.958 | 0.883 | 1.01 | 0.928 | 0.918
11 | CCCC1COC(Cn2cncn2)(c2ccc(Cl)cc2Cl)O1 (stereo not given) | 1.02 | 0.952 | 0.912 | 0.945 | 0.854 | 0.902 | 0.871 | 0.97 | 0.956 | 0.981
12 | CC1(C)CN=C(NN=C(/C=C/c2ccc(C(F)(F)F)cc2)/C=C/c2ccc(C(F)(F)F)cc2)NC1 | 0.911 | 0.961 | 0.979 | 1.03 | 0.902 | 1.03 | 0.991 | 0.998 | 0.972 | 1.09
13 | CCOP(=O)(N=C1SCC(C)S1)OCC (stereo not given) | 0.979 | 0.995 | 0.966 | 1.03 | 0.983 | 1.01 | 1.03 | 1.03 | 0.977 | 1
14 | COCc1c(F)c(F)c(COC(=O)C2C(C=C(C)C)C2(C)C)c(F)c1F (stereo not given) | 0.976 | 0.953 | 0.943 | 0.991 | 1.17 | 0.98 | 0.972 | 1.01 | 1.02 | 1.03
